Compounds without any hit were thinned out: in the full panel of roughly 83,000, 20% have a hit.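 Negative percent growth values reflect cell death: -40 means 40% of the cells present at the start died, and -100 means all died.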 Active and inactive are the calls of the source. The calls were made as follows: active = growth percent below 10; inactive = the rest.
Assays:
Test in all cases: NCI-60 one-dose screen, 48 h (100 = growth as untreated, 0 = no growth, -100 = all killed)
Conditions in all cases: 10 µM unless noted
HCT-15 colon = tested on: HCT-15 colon
HT29 colon = tested on: HT29 colon
SNB-19 CNS = tested on: SNB-19 CNS
U251 CNS = tested on: U251 CNS
PC-3 prostate = tested on: PC-3 prostate
SK-MEL-5 melanoma = tested on: SK-MEL-5 melanoma
UACC-62 melanoma = tested on: UACC-62 melanoma
LOX IMVI melanoma = tested on: LOX IMVI melanoma
SK-MEL-28 melanoma = tested on: SK-MEL-28 melanoma
SK-MEL-2 melanoma = tested on: SK-MEL-2 melanoma
EKVX NSCLC = tested on: EKVX NSCLC
SN12C renal = tested on: SN12C renal
UO-31 renal = tested on: UO-31 renal
TK-10 renal = tested on: TK-10 renal
ACHN renal = tested on: ACHN renal
CAKI-1 renal = tested on: CAKI-1 renal
A498 renal = tested on: A498 renal
CCRF-CEM leukemia = tested on: CCRF-CEM leukemia
MOLT-4 leukemia = tested on: MOLT-4 leukemia

Measured: growth

O=C1CS/C(=N\Nc2cc(=O)[nH]c3ccccc23)N1c1ccccc1
inactive: HCT-15 colon 94.5% | HT29 colon 98.6% | SNB-19 CNS 90.7% | U251 CNS 95% | PC-3 prostate 80.9% | SK-MEL-5 melanoma 96.2% | UACC-62 melanoma 85.5% | LOX IMVI melanoma 88.2% | SK-MEL-28 melanoma 111% | SK-MEL-2 melanoma 100% | EKVX NSCLC 87.3% | SN12C renal 94.1% | UO-31 renal 69.7% | TK-10 renal 111% | ACHN renal 93.6% | CAKI-1 renal 81.3% | A498 renal 81.7% | CCRF-CEM leukemia 86.2% | MOLT-4 leukemia 98.8%

CCCCCCCCCCCCCCCCCCNC(=O)[C@H]1CSC(c2cccs2)N1 (stereo not given in full)
active: HT29 colon -35% | U251 CNS -83.8% | SK-MEL-5 melanoma -66.2% | UACC-62 melanoma -92.1% | SK-MEL-28 melanoma -89.7% | SK-MEL-2 melanoma -86.7% | EKVX NSCLC 3.9% | SN12C renal -84.2% | CAKI-1 renal -0.0289% | CCRF-CEM leukemia -33.4% | MOLT-4 leukemia 3.87%
inactive: HCT-15 colon 42.5% | SNB-19 CNS 27.8% | PC-3 prostate 38.5% | LOX IMVI melanoma 14.2% | UO-31 renal 45.6% | TK-10 renal 29.9% | ACHN renal 67.9% | A498 renal 68.1%

Cc1ccc(S(=O)(=O)NC(=O)n2cc(-c3ccncc3)c(-c3ccc(Cl)c(O)c3)n2)cc1
inactive: HCT-15 colon 107% | HT29 colon 101% | SNB-19 CNS 117% | U251 CNS 111% | PC-3 prostate 95.3% | SK-MEL-5 melanoma 100% | UACC-62 melanoma 85.2% | LOX IMVI melanoma 93.4% | SK-MEL-28 melanoma 130% | SK-MEL-2 melanoma 90.9% | EKVX NSCLC 110% | SN12C renal 99.9% | UO-31 renal 107% | TK-10 renal 95.5% | ACHN renal 94.5% | CAKI-1 renal 95.5% | A498 renal 105% | CCRF-CEM leukemia 93.9% | MOLT-4 leukemia 85.2%

NC(=O)CCCN1C/C(=C\c2ccccc2)C(=O)c2ccccc21
inactive: HCT-15 colon 105% | HT29 colon 93.2% | SNB-19 CNS 88.7% | U251 CNS 96.7% | PC-3 prostate 89.6% | SK-MEL-5 melanoma 104% | UACC-62 melanoma 87.2% | LOX IMVI melanoma 104% | SK-MEL-28 melanoma 95.7% | SK-MEL-2 melanoma 90.4% | EKVX NSCLC 106% | SN12C renal 92.4% | UO-31 renal 78.1% | TK-10 renal 95% | ACHN renal 98.7% | CAKI-1 renal 90.6% | A498 renal 107% | CCRF-CEM leukemia 110% | MOLT-4 leukemia 104%

O=S(=O)(NCCCNc1nccc(-n2ccc3cccnc32)n1)c1cccc(C(F)(F)F)c1
inactive: HCT-15 colon 103% | HT29 colon 111% | SNB-19 CNS 102% | U251 CNS 97.8% | PC-3 prostate 103% | SK-MEL-5 melanoma 106% | UACC-62 melanoma 98.8% | LOX IMVI melanoma 99.9% | SK-MEL-28 melanoma 106% | SK-MEL-2 melanoma 107% | EKVX NSCLC 101% | SN12C renal 108% | UO-31 renal 104% | TK-10 renal 102% | ACHN renal 105% | CAKI-1 renal 94.6% | A498 renal 112% | CCRF-CEM leukemia 102% | MOLT-4 leukemia 97.3%

C=C1C(=O)O[C@H]2[C@H]1CC/C(Cn1cc(CNC(=O)c3cc4ccccc4[nH]3)nn1)=C\CC[C@@]1(C)O[C@@H]21
active: LOX IMVI melanoma -23.6% | CCRF-CEM leukemia -18.8% | MOLT-4 leukemia 4.74%
inactive: HCT-15 colon 79.8% | HT29 colon 11.4% | SNB-19 CNS 81.5% | U251 CNS 67.6% | PC-3 prostate 70.2% | SK-MEL-5 melanoma 64.4% | UACC-62 melanoma 49.8% | SK-MEL-28 melanoma 54.4% | SK-MEL-2 melanoma 59.6% | EKVX NSCLC 86.9% | SN12C renal 59.2% | UO-31 renal 73.4% | TK-10 renal 53% | ACHN renal 55.8% | CAKI-1 renal 80.8% | A498 renal 106%

CC(C)(C)n1cc(-c2ccnc(NCCCNS(=O)(=O)c3ccc(F)cc3)c2)c(-c2cccc(O)c2)n1
active: HCT-15 colon 0.588% | LOX IMVI melanoma -51.5%
inactive: HT29 colon 13.9% | SNB-19 CNS 71.3% | U251 CNS 50.5% | PC-3 prostate 27.5% | SK-MEL-5 melanoma 13.3% | UACC-62 melanoma 59.8% | SK-MEL-28 melanoma 39.2% | SK-MEL-2 melanoma 52.2% | EKVX NSCLC 49.8% | SN12C renal 53.4% | UO-31 renal 59.4% | TK-10 renal 97.6% | ACHN renal 38.2% | CAKI-1 renal 55% | A498 renal 59% | CCRF-CEM leukemia 35.7% | MOLT-4 leukemia 34.2%

O=C(NS(=O)(=O)c1ccc2ccccc2c1)n1cc(-c2ccncc2)c(-c2ccc(Cl)c(O)c2)n1
inactive: HCT-15 colon 82.1% | HT29 colon 70.3% | SNB-19 CNS 109% | U251 CNS 84.5% | PC-3 prostate 74.2% | SK-MEL-5 melanoma 77.5% | UACC-62 melanoma 15.5% | LOX IMVI melanoma 49.9% | SK-MEL-28 melanoma 54.6% | EKVX NSCLC 65.5% | SN12C renal 68.8% | UO-31 renal 56.4% | TK-10 renal 116% | ACHN renal 49.6% | CAKI-1 renal 96.2% | A498 renal 87.7% | CCRF-CEM leukemia 74.1% | MOLT-4 leukemia 78.9%
active: SK-MEL-2 melanoma -2.83%

COc1ccc(-n2c(-c3ccccc3)c(-c3ccccc3)c3c(SCC(=O)N/N=C/c4ccc(Cl)cc4)ncnc32)cc1
inactive: HCT-15 colon 105% | HT29 colon 94.4% | SNB-19 CNS 100% | U251 CNS 91.6% | PC-3 prostate 83.3% | SK-MEL-5 melanoma 86.9% | UACC-62 melanoma 86.7% | LOX IMVI melanoma 88.4% | SK-MEL-28 melanoma 104% | SK-MEL-2 melanoma 107% | EKVX NSCLC 87% | SN12C renal 99% | UO-31 renal 74.5% | TK-10 renal 108% | ACHN renal 101% | CAKI-1 renal 87.9% | A498 renal 75.6% | CCRF-CEM leukemia 93.4% | MOLT-4 leukemia 97%

O=C(c1ccccc1)c1c(/C=C/c2ccccc2)c2ccccc2[nH]c1=O
inactive: HCT-15 colon 101% | HT29 colon 106% | SNB-19 CNS 79.4% | U251 CNS 90.5% | PC-3 prostate 89.5% | SK-MEL-5 melanoma 96.4% | UACC-62 melanoma 70.3% | LOX IMVI melanoma 105% | SK-MEL-28 melanoma 113% | SK-MEL-2 melanoma 92.6% | EKVX NSCLC 98.2% | SN12C renal 92.7% | UO-31 renal 73.6% | TK-10 renal 97.8% | ACHN renal 93.5% | CAKI-1 renal 91.8% | A498 renal 97.6% | CCRF-CEM leukemia 87.6% | MOLT-4 leukemia 84.1%

CCOC(=O)CN1/C(=N/c2sc3c(c2C(=O)OCC)CCN(C(=O)OCC)C3)SC(=O)/C1=C\C(=O)OC
inactive: HCT-15 colon 58.6% | HT29 colon 61.2% | SNB-19 CNS 91.5% | U251 CNS 85.3% | PC-3 prostate 71.6% | SK-MEL-5 melanoma 99.7% | UACC-62 melanoma 92.8% | LOX IMVI melanoma 81.3% | SK-MEL-28 melanoma 109% | SK-MEL-2 melanoma 97.9% | EKVX NSCLC 93.1% | SN12C renal 85.7% | UO-31 renal 73.6% | TK-10 renal 99% | ACHN renal 95% | CAKI-1 renal 86.6% | A498 renal 93.3% | CCRF-CEM leukemia 27.7% | MOLT-4 leukemia 53.8%

CCCCOc1ccc(/C=C2/SC(N3CCOCC3)=NC2=O)cc1OCC
inactive: HCT-15 colon 98.6% | HT29 colon 104% | SNB-19 CNS 90.8% | U251 CNS 95.2% | PC-3 prostate 87.1% | SK-MEL-5 melanoma 98.7% | UACC-62 melanoma 88.6% | LOX IMVI melanoma 89.1% | SK-MEL-28 melanoma 97.4% | SK-MEL-2 melanoma 102% | EKVX NSCLC 90.8% | SN12C renal 85.2% | UO-31 renal 79.4% | TK-10 renal 116% | ACHN renal 96% | CAKI-1 renal 84.8% | A498 renal 90.2% | CCRF-CEM leukemia 90% | MOLT-4 leukemia 101%

O=[N+]([O-])c1cccc(-c2nc3sccn3c2-c2ccnc(NCCCNS(=O)(=O)c3ccc(C(F)(F)F)cc3)n2)c1
active: SK-MEL-5 melanoma -45.5% | UACC-62 melanoma -13.2% | MOLT-4 leukemia 7.2%
inactive: HCT-15 colon 17.6% | HT29 colon 36.8% | SNB-19 CNS 69% | U251 CNS 60.9% | PC-3 prostate 12% | LOX IMVI melanoma 17.6% | SK-MEL-28 melanoma 49.8% | SK-MEL-2 melanoma 25.3% | EKVX NSCLC 38.1% | SN12C renal 35.4% | UO-31 renal 12.5% | TK-10 renal 73.6% | ACHN renal 22.6% | CAKI-1 renal 21.1% | A498 renal 25% | CCRF-CEM leukemia 14.5%

O=C(NNC(=O)N1c2ccccc2C=Cc2ccccc21)c1ccc2ccccc2c1
inactive: HCT-15 colon 95.4% | HT29 colon 88.6% | SNB-19 CNS 95.3% | U251 CNS 92.6% | PC-3 prostate 74.9% | SK-MEL-5 melanoma 92% | UACC-62 melanoma 81.1% | LOX IMVI melanoma 93.6% | SK-MEL-28 melanoma 98.4% | SK-MEL-2 melanoma 98.5% | EKVX NSCLC 89% | SN12C renal 90.5% | UO-31 renal 88% | TK-10 renal 102% | ACHN renal 96.1% | CAKI-1 renal 96.8% | A498 renal 94.1% | CCRF-CEM leukemia 95% | MOLT-4 leukemia 94.9%

COc1cc(NC(=O)SC2=NCCS2)cc(OC)c1
inactive: HCT-15 colon 105% | HT29 colon 103% | SNB-19 CNS 90.5% | U251 CNS 97.7% | PC-3 prostate 93.6% | SK-MEL-5 melanoma 98.1% | UACC-62 melanoma 88.9% | LOX IMVI melanoma 98.3% | SK-MEL-28 melanoma 98.5% | SK-MEL-2 melanoma 106% | EKVX NSCLC 113% | SN12C renal 91.8% | UO-31 renal 93.6% | TK-10 renal 126% | ACHN renal 102% | CAKI-1 renal 108% | A498 renal 90.3% | CCRF-CEM leukemia 99.5% | MOLT-4 leukemia 110%

Reference: PubChem BioAssay (NCI)
